ALOX12 inh = ALOX12 (human) lipoxygenase inhibition; purified 12hLO, xylenol orange hydroperoxide absorbance; P18054; AID 1671190; hit rate 1.1% among 580,000; Potency, µM (highest dose often 108 µM), for the others: top-dose activity change, negative = inhibition, hits mostly inhibitors; further: potency means the concentration at half of the fitted maximal effect
Target sequence (P18054 whole entry, looked up): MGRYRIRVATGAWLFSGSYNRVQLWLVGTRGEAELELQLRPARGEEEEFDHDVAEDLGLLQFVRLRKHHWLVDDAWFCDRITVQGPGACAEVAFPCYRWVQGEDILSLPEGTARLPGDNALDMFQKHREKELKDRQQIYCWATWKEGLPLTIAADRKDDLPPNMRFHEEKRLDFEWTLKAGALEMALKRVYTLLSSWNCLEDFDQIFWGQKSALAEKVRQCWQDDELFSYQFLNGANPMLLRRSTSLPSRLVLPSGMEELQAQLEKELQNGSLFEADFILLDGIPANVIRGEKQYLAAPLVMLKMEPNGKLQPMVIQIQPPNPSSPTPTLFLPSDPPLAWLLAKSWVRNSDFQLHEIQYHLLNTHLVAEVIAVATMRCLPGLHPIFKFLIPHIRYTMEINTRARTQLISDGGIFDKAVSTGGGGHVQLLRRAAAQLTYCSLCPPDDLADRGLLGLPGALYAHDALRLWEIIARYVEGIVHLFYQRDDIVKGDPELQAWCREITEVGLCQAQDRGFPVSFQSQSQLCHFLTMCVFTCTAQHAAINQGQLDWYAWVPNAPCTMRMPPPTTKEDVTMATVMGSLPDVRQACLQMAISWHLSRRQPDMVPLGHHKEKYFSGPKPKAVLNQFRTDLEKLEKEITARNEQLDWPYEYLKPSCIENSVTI
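Hydroperoxide product was detected by ferrous iron/xylenol orange as the 573 to 405 nm absorbance ratio. Arachidonic acid at 40 uM (final) was turned over for 30 min at room temperature by 150 nM human 12hLO, pH 7.0 Hepes buffer, after 15 min compound preincubation.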
HT1080 IDH1KD tx = toxicity to HT-1080 IDH1 knockdown cells (counter line); hit rate 2% among 360,000; Potency, µM (series often up to 46.1 µM), for inactives: top-dose activity, negative = toxicity, actives largely listed as cytotoxic; HT-1080 IDH1 knockdown viability, ATP luminescence, 48 h;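 further: potency means the concentration at half of the fitted maximal effect; 0% = DMSO wells and -100% = cell-free medium wells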
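Knockdown cells (IDH1KD HT-1080) received compounds 2 h after plating at 750 cells/well and were kept 48 h at 37 °C in 5% FBS RPMI. A CellTiter-Glo luminescence read gave % activity for curve fitting.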
TDP1 cell noCPT = qHTS for Inhibitors of human tyrosyl-DNA phosphodiesterase 1 (TDP1): qHTS in cells in absence of CPT. DT40 Tdp1-/- hTDP1 cells, no CPT, ATP luminescence, 48 h. Potency, µM (doses to about 46.2 µM), inactives show at the highest dose activity change, negative = growth inhibition, actives largely listed as inhibitors. hit rate 15% among 420,000. AID 686978, 2013; further: potency means the concentration at half of the fitted maximal effect; nearly all actives have a fitted effect of over 55% in size
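Camptothecin absent (DMSO only). Human TDP1-complemented DT40 knockout cells, 400 cells/well, 37 °C for minimum 48 hr; ATP measured via CellTiter-Glo, 30 min dark incubation, luminescence.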
TDP1 cell CPT = DT40-hTDP1 cell growth loss with CPT | chicken DT40 Tdp1-/-;hTDP1 cells + 20 nM CPT, ATP luminescence, 48 h | Potency, µM (series often up to 46.2 µM), without a hit: at the top dose activity change, negative = growth inhibition, actives largely listed as inhibitors | AID 686979 | hit rate 12% among 420,000; further: potency means the concentration at half of the fitted maximal effect; nearly all actives have a fitted effect of over 55% in size
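Chicken DT40 Tdp1-/- cells complemented with human TDP1, 400 cells/well, exposed to compounds plus 20 nM camptothecin for at least 48 h at 37 C; viability read as ATP content by CellTiter-Glo luminescence.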
HT1080NT lethal = kills 2HG-producing HT-1080-NT fibrosarcoma cells; HT-1080-NT fibrosarcoma viability, CellTiter-Glo ATP luminescence, 48 h; hit rate 1.6% among 360,000; Potency, µM (series often up to 46.1 µM), without a hit: at the top dose activity, negative = less viability, hits mostly cytotoxic;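 further: NT is the 2HG producing partner of a matched IDH1 knockdown line; potency means the concentration at half of the fitted maximal effect; 0% = DMSO-treated cells and -100% = media-only wells without cells; nearly all actives have a fitted effect of over 55% in size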
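HT-1080-NT; 750 cells/well; 5% FBS RPMI; 48 h compound, 37 degrees C; CellTiter-Glo luminescence; curve fitting and curve-class assignment.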
IL1B secr inh = blocks inflammasome-driven IL-1 beta release | THP-1 LPS/ATP IL-1B secretion, AlphaLISA, 16 h; hits give low values | activity change, % at 57.5 µM | hit rate 4.7% among 360,000; in the data active means activity change below about -50%; inconclusive means mostly about -30% to -49%
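THP-1 cells pretreated 1 hr with compounds (up to 57.5 uM final), then stimulated with LPS (250 ng/mL final) plus ATP (1.25 mM final); secreted IL-1B measured by AlphaLISA after 16 hr, decreased signal indicating inhibition.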
Active calls of the source: *; ? = inconclusive; . = no result shown; [ ] = another dose, or the depositor's remark. The full list was thinned out, with hits kept by preference. Unless noted, the call rests on the fitted dose curve; in most records, active means well fitted curve in the direction sought with a large enough effect; inconclusive means small, poorly fitted or top-dose-only effect, or another doubt; inactive means no such curve, though single readings can be large; an effect the other way counts as inactive or inconclusive. Unless noted, on the % scale 0 is the no-effect control and ±100 the full control effect.

SMILES	ALOX12 inh	HT1080 IDH1KD tx	TDP1 cell noCPT	TDP1 cell CPT	HT1080NT lethal	IL1B secr inh
COc1ccc(Cl)cc1Nc1nc(C)nc2c1oc1ccccc12	?	13.1%	-21.8%	?	19.5%	19.0
Cc1ccn2c(Cc3ccccc3)c(-c3ccccc3)nc2c1	?	5.7%	18.4µM*	18.4µM*	2.5%	38.6
COc1ccc(-c2nc3c4ccccc4ccn3c2Cc2ccc(C)cc2)cc1OC	-30.0%	?	20.6µM*	?	?	-12.9
O=[N+]([O-])c1ccc(/C=N/n2cnc3ccccc32)s1	-12.7%	?	3.66µM*	3.66µM*	?	-73.8*
O=C(NCCc1ccccc1)c1ccc2c(c1)S(=O)(=O)c1ccccc1C2=O	-4.6%	-25.8%	13µM*	?	-10.6%	-7.0
CCCCNc1c(-c2ccc(SC(C)CC)cc2)nc2ccc(Cl)cn12 (configuration not stated)	?	-3.5%	29.1µM*	?	-6.2%	0.0
CCN1C(=O)NC(c2ccc(F)c(Br)c2)C(C(=O)Nc2cc(C)on2)=C1C (configuration not stated)	-25.5%	.	.	.	.	.
COc1cccc(Oc2c(C)oc3cc(OC(=O)c4ccc5c(c4)OCO5)ccc3c2=O)c1	16.6%	.	.	.	.	.
O=C(c1ccoc1)N1CCC(Cc2nc(-c3ccncc3)n[nH]2)C1 (configuration not stated)	45.4%	.	.	.	.	.
O=C(/C=C/c1c(Cl)cccc1Cl)n1cccn1	12.2%	?	16.4µM*	?	?	-52.2*
Cc1coc2c(C)c3oc(=O)c(CC(=O)NCc4ccccc4)c(C)c3cc12	-17.3%	.	4.61µM*	5.8µM*	.	.
COc1ccc(Cl)cc1NC(=O)CN(C)S(=O)(=O)c1ccc2c(c1)CCCN2C(C)=O	-15.9%	.	8.2µM*	13µM*	.	.
Cc1ccc(S(=O)(=O)N(C)C)cc1-n1c(SCC(=O)Nc2ccc(F)c(F)c2F)nc2ccccc2c1=O	-1.8%	-8.3%	20.6µM*	14.6µM*	-12.8%	18.1
CCCCN1C(=O)C(O)=C(C(C)=O)C1c1ccccc1 (configuration not stated)	.	11.2%	-25.3%	-3.7%	-1.1%	2.7
COc1cc(C(O)c2nc(-c3cccc(F)c3)cs2)ccc1F (configuration not stated)	-5.2%	-26.8%	18.4µM*	?	?	0.3
CCOC(=O)C1=C(Nc2ccccc2)O/C(=C/c2ccc(F)cc2)C1=O	34.3%	.	.	.	.	.
CCCOc1ccc(C(=O)Nc2ccc(S(=O)(=O)N3CCN(C)CC3)cc2)cc1	17.3%	-21.1%	?	?	-11.0%	-0.7
CCc1cc(-c2n[nH]c(C)c2-c2nc3ccccc3n2C)c(O)cc1O	-21.8%	?	18.4µM*	?	?	?
O=C(O)CCC(=O)N1CCN2C(=O)N(Cc3ccccc3)C[C@H]2C1	-3.1%[176 µM]	.	.	.	.	.
COc1cc(SC)ccc1C(=O)N1CCN(c2ccc(O)cc2)CC1	-24.6%	-2.7%	9.2µM*	?	0.2%	23.7
CCOc1ccccc1NC(=O)C1CCN(C(=O)C2CC(=O)N(c3ccc(C)cc3)C2)CC1 (configuration not stated)	-5.4%	4.0%	-8.9%	9.6%	1.7%	-20.2
Clc1ccccc1C(c1nnnn1Cc1ccco1)N1CCN(Cc2ccco2)CC1 (configuration not stated)	44.7µM*	-0.2%	?	-10.4%	1.7%	-28.3
Cc1cc(C)nc(SC(C(=O)O)c2ccccc2)n1 (configuration not stated)	-0.5%	3.1%	-6.5%	1.8%	16.7%	11.6
Fc1ccc(-c2cc(C3CCNCC3)[nH]n2)cc1	4.6%	.	.	.	.	.
O=C(CNC1CCCCC1)Nc1cccc(C(F)(F)F)c1	-13.5%	-10.6%	-1.9%	-1.4%	?	-77.3*
SMILES	ALOX12 inh	HT1080 IDH1KD tx	TDP1 cell noCPT	TDP1 cell CPT	HT1080NT lethal	IL1B secr inh
CCOC(=O)N1CCN(Cc2nc3cc(NC(C)=O)ccc3n2CC)CC1	0.0%	0.9%	-1.5%	-8.5%	-0.1%	-12.3
Cc1ccc(/C=C(\C#N)c2nc(-c3cc4c(ccc5ccccc54)oc3=O)cs2)cc1	3.6%	.	-7.9%	3.2%	.	.
N#CCCN1CCN(S(=O)(=O)c2ccc(S(=O)(=O)N3CCOCC3)cc2)CC1	337.9%	7.2%	-1.0%	11.0%	2.0%	-12.1
Cc1ccc(S(=O)(=O)N(C)C)cc1-n1c(SCC(=O)N(C)C)nc2ccccc2c1=O	-9.2%	-3.5%	-28.2%	-2.7%	0.0%	-5.0
O=C(Nc1cnc2ccccc2c1)c1ccc(N2CCCCC2)c([N+](=O)[O-])c1	-13.4%	.	.	.	.	.
CC1(C)CC(=O)/C(=C\c2cccc([N+](=O)[O-])c2)C(C)(C)N1	-18.7%	?	16.4µM*	?	-23.5%	-81.6*
COc1ccc(OC)c(C2=NOC(C(=O)NCc3cccs3)C2)c1 (configuration not stated)	-1.6%	?	7.31µM*	?	-29.7%	39.1
Cc1ccc(Cl)cc1-n1c(=O)c2sc3ccccc3c2n(Cc2ccccc2)c1=O	0.0%	.	5.8µM*	23.1µM*	.	.
CCOc1ccc(NC(=O)N(Cc2c[nH]c3ccccc23)C2CCCCCC2)cc1	-4.1%	.	?	9.2µM*	.	.
c1ccc2cc(CN3CCN(Cc4c[nH]c5ccccc45)CC3)ccc2c1	1.78µM*	.	.	.	.	.
CCn1c(C)c(CCC(=O)NCCN2CCN(C)CC2)c(=O)n2nc(-c3ccccc3OC)cc12	-19.7%	.	.	.	.	.
COc1ccc2c(C)c(CC(=O)NC3CCCCCC3)c(=O)oc2c1OC	0.4%	.	.	.	.	.

Screens from PubChem BioAssay.
